NIH3T3 tox – Cytotoxic Profiling in NIH 3T3 Cell Line of Diverse Libraries Using Quantitative High-Throughput Screening. NIH 3T3 viability, CellTiter-Glo ATP luminescence, 48-72 h. Potency, µM (series often up to 96.7 µM), for the others: at the highest dose activity change, negative = cytotoxicity, actives largely listed as inhibitors. 94,000 compounds, 4.3% hits; further: nearly all actives have a fitted effect of over 55% in size
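Viability of NIH 3T3 cells after 48 or 72 hr compound treatment at 37 °C was assessed by CellTiter-Glo, with luminescence imaged following a 10 min room-temperature step.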
hNpr1 antagonist – Natriuretic polypeptide receptor (hNpr1) antagonism - Primary qHTS; Atrial natriuretic peptide receptor 1 (Homo sapiens), P16066; HEK293 hNpr1 GloSensor cGMP, ANP-stimulated luminescence; Potency, µM (series often up to 46.3 µM), inactives show at the top dose activity change, negative = inhibition, usual class: inhibitors; 76,000 compounds, 1.6% hits; calls by dose curve; further: nearly all actives have a fitted effect of over 60% in size
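HEK293 cells stably expressing human Npr1 and cGMP GloSensor pGS-40F, loaded 2 h with 2% GloSensor reagent, given compound 30 min at room temperature. Luminescence read before and 20 min after 0.1 nM hNppA.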
HEK293 tox – Cytotoxic Profiling in HEK 293 Cell Line of Diverse Libraries Using Quantitative High-Throughput Screening. HEK 293 viability, ATP luminescence (CellTiter-Glo), 48-72 h. Potency, µM (doses to about 115 µM), for inactives: top-dose activity change, negative = cytotoxicity, most hits filed as inhibitors. 94,000 compounds, 6.6% hits. AID 1345083, 2018; further: nearly all actives have a fitted effect of over 60% in size
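250 HEK 293 cells/well; compound by pintool; incubated 48 or 72 hr at 37 degree Celsius; CellTiter-Glo added, 10 min RT, luminescence imaged.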
Luciferase inh – Firefly luciferase inhibition profiling of diverse chemical library using quantitative high-throughput screening; Luciferin 4-monooxygenase (Photinus pyralis), P08659; purified P. pyralis luciferase, luminescence, biochemical; Potency, µM (highest dose often 115 µM), actives largely listed as inhibitors; 76,000 compounds, 2.5% hits; AID 1347043, 2019; further: nearly all actives have a fitted effect of over 65% in size
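Inhibitors were tested against purified firefly luciferase in a biochemical, low-substrate format (both substrates at 10uM) and luminescence measured with a CCD imager.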
SNCA viab count – GF-AFC viability counterscreen for inhibitors of alpha-synuclein gene (SNCA) expression. 150,000 compounds, 0.12% hits. Potency, µM (highest dose often 57.1 µM), for inactives: top-dose activity change, negative = cytotoxicity, usual class: cytotoxic. HEK-293-SNCA-luc viability, GF-AFC fluorescence, 24 h. AID 1671193, 2021;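 further: 0% = DMSO-treated cells and -100% = medium-only wells without cells; nearly all actives have a fitted effect of over 30% in size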
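HEK-293-SNCA-luc cells (1500/well) plated 24 h, then exposed 24 h to a dilution series; GF-AFC added 30 min at 37C, fluorescence 405/540 nm; normalised to medium-only and DMSO wells, Hill fit.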
SNCA expr inh – Primary qHTS assay for inhibitors of alpha-synuclein gene (SNCA) expression | HEK-293 SNCA-luciferase knock-in, luminescence, 24 h | Potency, µM (doses to about 57.2 µM), for inactives: at the highest dose activity change, negative = inhibition, usual class: inhibitors | 140,000 compounds, 0.17% hits;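 further: plate controls were DMSO cells for no effect and cell-free wells for full effect; nearly all actives have a fitted effect of over 45% in size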
* marks the source's active call; other numbers are inactive results; i = inactive; u = inconclusive; x = not tested or not shown; [ ] = another dose, or the depositor's remark. Only some compounds are listed: those with a hit (about 7.2% of all), similar ones and a draw of the others. Unless noted, the call rests on the fitted dose curve; in most records, active means well fitted curve in the direction sought with a large enough effect; inconclusive means small, poorly fitted or top-dose-only effect, or another doubt; inactive means no such curve, though single readings can be large; an effect the other way counts as inactive or inconclusive. Unless noted, on the % scale 0 is the no-effect control and ±100 the full control effect; potency means the concentration at half of the fitted maximal effect.

SMILES | NIH3T3 tox | hNpr1 antagonist | HEK293 tox | Luciferase inh | SNCA viab count | SNCA expr inh
Cn1nccc1CN1CCCC2(CC(c3cccc(C(F)(F)F)c3)=NO2)C1 (configuration not stated) | -26% | 0% | 45µM* | i | -6% | -10%
Cc1nn(C(=O)CCC(=O)N2CCC(CCOc3ccccc3F)C2)c2ccccc12 (configuration not stated) | -8% | -3% | -12% | i | 10% | -7%
O=C(NCc1ccccc1Cl)c1ccc(CN2C(=O)NC3(CCOCC3)C2=O)cc1 | -19% | -23% | -22% | i | 9% | 4%
Cn1ccc(NC(=O)c2ccc3c(c2)C2(CCN(CC4CC4)C2)CN3Cc2ccccc2)n1 (configuration not stated) | u | -9% | 32µM* | i | -2% | -7%
O=[S+]([O-])(NC1CCN(Cc2cccc(-c3ccc(F)c(F)c3)c2)CC1)c1cccs1 | u | x | 35µM* | x | x | x
Cc1cc(C)cc(C(=O)NC2CCCN(c3cc(-c4ccc(F)cc4)[nH]n3)C2)c1 (configuration not stated) | u | -10% | 45µM* | i | u | 0%
Cc1cccc(NC(=O)Nc2ccc(C)n(CC(=O)NC(C)C)c2=O)c1 | -24% | -2% | u | 7.1µM* | 5% | 6%
O=C1COc2ccc(-c3ccsc3)nc2CN1Cc1ccccc1 | u | -25%[70.6 µM] | 100µM* | i | 4%[87.6 µM] | 15%[87.6 µM]
COc1ccc(-c2noc(Nc3cc(C)cc(C)c3)n2)cc1 | u | -10% | u | u | -5% | 85%
CCN(CC1CCCO1)C(=O)c1ccc2nc(-c3ccc(F)cc3)cn2c1 (configuration not stated) | -28% | 2% | u | u | -10% | 26%
Cc1ccc(-c2cc(-c3cccnc3)nc3c(C)noc23)c(C)c1 | u | 0%[70.6 µM] | 79µM* | u | 9%[87.6 µM] | -16%[87.6 µM]
O=C(NCCc1ccccc1)c1ccc2nnc(Cc3ccc(Cl)cc3)n2c1 | u | x | u | x | u | -17%
Fc1ccccc1CN1CCOC[C@H]1c1ncc(-c2ccc(Cl)s2)[nH]1 | 89µM* | u | u | i | 2%[87.6 µM] | -24%[87.6 µM]
COc1ccc(NC(=O)c2cnc3c(c2)N(c2ccccc2OC)CCC3)cn1 | u | -28%[70.6 µM] | u | i | -21%[87.6 µM] | -26%[87.6 µM]
Cn1c2c(c3cc(F)ccc31)CN(C(=O)Nc1cccc(Cl)c1)CC2 | 20µM* | u | u | u | -3% | 0%
Nc1nc2c(ncn2[C@@H]2O[C@H](CO)[C@@H](O)[C@H]2O)c(=O)[nH]1 | x | x | x | x | -12% | x
COc1cccc(CC(=O)N2Cc3ccccc3OC3(CCN(C)CC3)C2)c1 | -19% | -4% | u | i | 3% | -11%
CC1CCN(Cc2nnnn2CC(=O)N(Cc2ccncc2)CC2CCCO2)CC1 (configuration not stated) | -13% | 14% | 0% | i | 7% | 2%
O=C(O)Cc1cc(C2CCN(Cc3cn(-c4ccccc4)nn3)CC2)n[nH]1 | -4% | 6% | -3% | i | -2% | 2%
CN(Cc1cccn1C)CC1CCCCC1 | -26%[174 µM] | 32%[70.6 µM] | -9%[230 µM] | i | 16%[87.6 µM] | u
O=C(NC1CCN(c2nccc(Nc3ccccc3F)n2)CC1)c1ccccc1F | u | x | u | x | -11%[12.5 µM] | 10%
O=C1c2cnc(-c3cc4ccccc4o3)nc2OCCN1CC1CC1 | u | 1.4µM* | u | u | -4%[87.6 µM] | u
Cc1ccccc1-c1cc(O)c2c(c1)CNCCO2 | -24% | 0% | -29% | i | 3% | -7%
O=C(Nc1ccccc1)N1CCC(CCc2nc(C3CCOCC3)no2)CC1 | u | x | 40µM* | x | 1% | u
CN(C)[S+](=O)([O-])c1ccc2c(c1)OCCN(Cc1ccncc1)C2 | u | -29%[70.6 µM] | u | i | -9%[87.6 µM] | 1%[87.6 µM]
